This passage reports Potency results from PubChem BioAssay (Tox21).

The nature of experiment [1]: Nuclear factor erythroid 2-related factor 2/antioxidant responsive element (Nrf2/ARE) small molecule agonists: qHTS cell viability counter screen in human keratinocytes (AID 1919968; active means well fitted curve in the direction sought with a large enough effect in the repeat runs; an effect the other way counts as inactive or inconclusive; further: nearly all actives have a fitted effect of over 55% in size). In outline:
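Measured as CellTiter-Fluor fluorescence, this readout tracks cytotoxicity in the same wells as the ARE-luciferase screen. HaCaT reporter cells (1,500/well) received compounds after a 5 h pre-incubation and were exposed for 23 h.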
(In qHTS, concentration-response curves come from the screen itself.)

Experiment [2] is described as follows: Nuclear factor erythroid 2-related factor 2/antioxidant responsive element (Nrf2/ARE) small molecule agonists: luciferase reporter gene qHTS assay in human keratinocytes (AID 1919969). Further: nearly all actives have a fitted effect of over 35% in size. Further: potency means the concentration at half of the fitted maximal effect. For orientation: Reporter assays use an easily measured gene product as a stand-in for the process of interest.
Experiment [3] has as its target Gonadotropin-releasing hormone receptor (Homo sapiens) (UniProt P30968). Description: Human gonadotropin-releasing hormone receptor (GnRHR) small molecule agonists, calcium flux assay in GnRHR-HEK293 cells (AID 1920063). Further: nearly all actives have a fitted effect of over 35% in size. In outline:
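Fluorescence kinetics (480 nm excitation, 540 nm emission; 3 min, 1 s steps) report calcium mobilisation in human GnRHR-HEK293 cells in agonist mode. Dye incubation: 1 h, 37 C.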
For orientation: A change in cytosolic calcium serves as a functional read-out for many receptors and channels.

In experiment [4] the target is KiSS-1 receptor (Homo sapiens) (UniProt Q969F8). Description: Human kisspeptin (KISS1R) small molecule agonists, calcium flux assay in KISS1R-HEK293 cells (AID 1920064; active means well fitted curve in the direction sought with a large enough effect in the repeat runs; an effect the other way counts as inactive or inconclusive). In outline: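 Measures KISS1R agonism through calcium-sensitive dye fluorescence in stably transfected HEK293 cells, read for 3 min after pin-tool compound delivery; 15-point titrations in triplicate.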
KiSS-1 receptor (Homo sapiens), sequence (Q969F8 whole entry, looked up): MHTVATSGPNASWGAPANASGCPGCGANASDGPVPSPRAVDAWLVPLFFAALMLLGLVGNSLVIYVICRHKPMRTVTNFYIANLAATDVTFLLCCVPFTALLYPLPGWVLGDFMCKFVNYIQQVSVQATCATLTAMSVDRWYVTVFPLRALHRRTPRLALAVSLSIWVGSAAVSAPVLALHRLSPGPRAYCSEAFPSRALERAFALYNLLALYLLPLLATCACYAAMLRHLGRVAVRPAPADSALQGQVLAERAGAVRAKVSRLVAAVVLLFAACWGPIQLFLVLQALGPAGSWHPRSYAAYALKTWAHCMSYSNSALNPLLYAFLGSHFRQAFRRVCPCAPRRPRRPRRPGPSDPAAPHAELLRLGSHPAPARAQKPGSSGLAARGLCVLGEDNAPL

A short description of experiment [5]: G protein-coupled receptor (GPCR) small molecule agonists, calcium flux assay: HEK293 wild type cell line counter screen (AID 1920065). In outline:
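Readout: fluorescence at 480 nm excitation/540 nm emission, sampled at 1 s intervals for 3 min. Cells had been cultured 18 h, then dye-loaded 1 h at 37 C before compound or ATP addition.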

Experiment [6] in a line: p53 small molecule agonists, cell-based qHTS assay with rat liver microsomes: qHTS cell viability counter screen (AID 1963580). Further: nearly all actives have a fitted effect of over 45% in size. The gist of the method:
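p53RE-bla HCT-116 cells (4,000/well) rested 5 h at 37 C, then given Tox21 compounds in DMSO with rat liver microsomes (0.5 mg/mL final) plus NADPH (0.5 mg/mL final) for 16 h at 37 C. Viability read by CellTiter-Glo luminescence after 30 min at room temperature.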

The nature of experiment [7]: p53 small molecule agonists, cell-based qHTS assay: qHTS cell viability counter screen (AID 1963581). Further: nearly all actives have a fitted effect of over 45% in size. The gist of the method: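 In the same plates used for the p53 bla reporter, HCT-116 cells given compounds for 16 h at 37 C received CellTiter-Glo; luminescence was recorded 30 min later at room temperature.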
The target in experiment [8] is 5-hydroxytryptamine receptor 2A (Homo sapiens) (UniProt P28223). In words: 5-hydroxytryptamine receptor 2A (HTR2A) small molecule antagonists, cell-based qHTS assay (AID 1963586). Further: nearly all actives have a fitted effect of over 45% in size. Further: potency means the concentration at half of the fitted maximal effect. In outline: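 Antagonist-mode intracellular calcium assay: DOI (4 nM) added after 5 min compound pre-incubation at room temperature to dye-loaded HTR2A-CHO cells. Fluorescence followed for 3 min, sampled every second.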
5-hydroxytryptamine receptor 2A (Homo sapiens), sequence (P28223 whole entry, looked up): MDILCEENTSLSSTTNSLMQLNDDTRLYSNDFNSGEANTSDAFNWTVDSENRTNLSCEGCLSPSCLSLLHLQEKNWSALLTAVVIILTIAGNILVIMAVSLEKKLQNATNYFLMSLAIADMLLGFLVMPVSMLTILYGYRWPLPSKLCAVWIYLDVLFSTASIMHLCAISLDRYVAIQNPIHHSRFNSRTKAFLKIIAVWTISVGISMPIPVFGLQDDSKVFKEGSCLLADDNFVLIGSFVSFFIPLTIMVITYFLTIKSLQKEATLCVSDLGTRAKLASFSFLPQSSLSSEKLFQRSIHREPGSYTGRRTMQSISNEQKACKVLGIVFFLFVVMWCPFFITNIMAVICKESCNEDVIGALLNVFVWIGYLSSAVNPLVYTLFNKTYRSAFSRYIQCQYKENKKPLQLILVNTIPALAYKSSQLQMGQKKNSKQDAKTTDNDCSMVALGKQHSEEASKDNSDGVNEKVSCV

Experiment [9] shares this target. Description: 5-hydroxytryptamine receptor 2A (HTR2A) small molecule agonists, cell-based qHTS assay (AID 1963587). Further: nearly all actives have a fitted effect of over 30% in size. In outline:
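HTR2A-CHO cells, plated 18 h at 37 C/5% CO2, dye-loaded 1 h at 37 C; compounds in DMSO added by pin tool (agonist mode). Intracellular calcium flux read as kinetic fluorescence on FDSS over 2 min at 1 s intervals.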

In experiment [10] the target is Muscarinic acetylcholine receptor M1 (Homo sapiens) (UniProt P11229). Description: Cholinergic receptor muscarinic 1 (CHRM1) small molecule antagonists, cell-based qHTS assay (AID 1963588). Further: nearly all actives have a fitted effect of over 40% in size. Further: potency means the concentration at half of the fitted maximal effect. In outline:
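CHRM1-CHO calcium-flux assay, antagonist mode. Cells were seeded 18 h, dye-loaded 1 h at 37 C and given compound for 5 min at RT, then acetylcholine was added at 50nM. FDSS fluorescence was read 3 min; 15 concentrations, three runs.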

The target is the same in experiment [11]. Description: Cholinergic receptor muscarinic 1 (CHRM1) small molecule agonists, cell-based qHTS assay (AID 1963589). Further: nearly all actives have a fitted effect of over 35% in size. The gist of the method:
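Each compound was tested at 15 concentrations across three independent runs on dye-loaded CHO cells stably expressing human CHRM1, reading intracellular calcium fluorescence kinetically at 1 sec intervals.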

Experiment [12] can be described thus: cAMP Responsive Elements (CRE) small molecule agonists, cell-based qHTS assay (AID 1963590). The gist of the method:
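Cell line: CRE-bla HEK 293T; medium DMEM/10% dialyzed FBS/0.1 mM NEAA/1 mM pyruvate/25 mM HEPES; 3 h compound exposure; beta-lactamase FRET readout after 2 h substrate loading at RT.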

Experiment [13] is described as follows: cAMP Responsive Elements (CRE) small molecule antagonists, cell-based qHTS assay (AID 1963591; active means well fitted inhibition curve with a large enough effect in the signal ratio in the repeat runs, not every such curve was filed as active; the % refers to the signal ratio). The gist of the method: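 Inhibition of NKH477-driven (0.25 uM final) CRE-beta-lactamase signal in HEK293T cells, 3 h compound exposure at 37 °C, detected by FRET substrate fluorescence.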
The target in experiment [14] is Beta-2 adrenergic receptor (Homo sapiens) (UniProt P07550). Description: Adrenergic beta2 receptor (ADRB2) small molecule antagonists, cell-based qHTS assay (AID 1963592). Further: series mostly up to about 92 µM; nearly all actives have a fitted effect of over 50% in size. In outline: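 Cells (CHO, stable ADRB2 overexpression) incubated 18-20hr at 37C; compounds added from DMSO; agonist mix (1nM isoproterenol, 100uM IBMX, 25uM Ro-20-1724) added; 0.5hr RT; d2-cAMP and anti-cAMP-cryptate added; 1hr RT; 665/615 nm read.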
Beta-2 adrenergic receptor (Homo sapiens), sequence (P07550 whole entry, looked up): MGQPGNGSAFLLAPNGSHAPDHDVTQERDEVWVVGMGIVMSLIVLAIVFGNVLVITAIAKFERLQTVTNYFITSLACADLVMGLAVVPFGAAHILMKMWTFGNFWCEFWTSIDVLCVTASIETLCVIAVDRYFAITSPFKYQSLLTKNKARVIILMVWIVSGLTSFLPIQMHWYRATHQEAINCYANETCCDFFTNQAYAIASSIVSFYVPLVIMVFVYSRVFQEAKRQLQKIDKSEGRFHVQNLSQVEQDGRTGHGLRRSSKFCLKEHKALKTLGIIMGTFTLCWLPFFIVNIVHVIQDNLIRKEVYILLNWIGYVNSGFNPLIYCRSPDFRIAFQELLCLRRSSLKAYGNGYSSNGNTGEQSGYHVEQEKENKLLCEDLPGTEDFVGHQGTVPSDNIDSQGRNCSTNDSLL

Experiment [15] has the same target. Description: Adrenergic beta2 receptor (ADRB2) small molecule agonists, cell-based qHTS assay (AID 1963593).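 Further: CHO cells stably overexpressing human ADRB2.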 In outline: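 CHO cells stably over-expressing ADRB2 were plated overnight at 37C, then dosed with compounds plus a stimulation mix containing 100uM IBMX and 25uM Ro-20-1724 for 0.5hr at room temperature. cAMP was measured by HTRF competition, 1hr.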
For experiment [16], the target named is D(2) dopamine receptor (Homo sapiens) (UniProt P14416). In words: Dopamine D2 receptor (DRD2) small molecule antagonists, cell-based qHTS assay (AID 1963595; active means well fitted inhibition curve with a large enough effect in the signal ratio in the repeat runs, with a control signal flat; the % refers to the signal ratio; further: potency means the concentration at half of the fitted maximal effect). The gist of the method: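 HEK293 cells stably expressing DRD2 were preincubated with 0.1 mM Ro20-1724, then with compound for 10 min at room temperature. Cells were stimulated with 200 nM NKH477 plus 12 nM quinpirole for 30 min, and cAMP was read by HTRF.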
D(2) dopamine receptor (Homo sapiens), sequence (P14416 whole entry, looked up): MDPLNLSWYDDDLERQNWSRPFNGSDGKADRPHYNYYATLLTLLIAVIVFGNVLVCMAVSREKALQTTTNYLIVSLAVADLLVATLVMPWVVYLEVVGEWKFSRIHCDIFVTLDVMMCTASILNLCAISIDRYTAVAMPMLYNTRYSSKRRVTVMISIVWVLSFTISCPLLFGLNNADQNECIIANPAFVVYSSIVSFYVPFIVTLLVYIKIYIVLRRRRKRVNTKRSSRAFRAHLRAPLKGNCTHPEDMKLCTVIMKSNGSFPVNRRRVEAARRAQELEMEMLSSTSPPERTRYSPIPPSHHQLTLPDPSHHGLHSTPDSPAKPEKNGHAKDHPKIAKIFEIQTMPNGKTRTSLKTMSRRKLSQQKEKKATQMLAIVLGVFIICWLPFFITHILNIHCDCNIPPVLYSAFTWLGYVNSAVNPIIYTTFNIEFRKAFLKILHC

Experiment [17] has the same target. In words: Dopamine D2 receptor (DRD2) small molecule agonists, cell-based qHTS assay (AID 1963594). Further: nearly all actives have a fitted effect of over 35% in size. The gist of the method: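 HEK293 cells stably expressing DRD2 were cultured 24 h at 37 C, then given Ro20-1724 (0.1 mM final) and compounds for 10 min at room temperature. NKH477 (200nM) was then added for 30 min. cAMP was read by HTRF.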
A short description of experiment [18]: p53 small molecule agonists, cell-based qHTS assay with human liver microsomes: qHTS cell viability counter screen (AID 1963579). Further: nearly all actives have a fitted effect of over 45% in size. In outline: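 Metabolic activation used human liver microsomes and NADPH, both 0.5 mg/mL final, over 16 hours at 37 C on p53RE-bla cells (4,000/well). Cytotoxicity measured by CellTiter-Glo luminescence, 30 min at room temperature.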

Values without a mark were called inactive. Records with an inconclusive call do not appear. The source made the active and inactive calls. Unless noted, the call rests on the fitted dose curve.

Gonadotropin-releasing hormone receptor (Homo sapiens), sequence (P30968 whole entry, looked up): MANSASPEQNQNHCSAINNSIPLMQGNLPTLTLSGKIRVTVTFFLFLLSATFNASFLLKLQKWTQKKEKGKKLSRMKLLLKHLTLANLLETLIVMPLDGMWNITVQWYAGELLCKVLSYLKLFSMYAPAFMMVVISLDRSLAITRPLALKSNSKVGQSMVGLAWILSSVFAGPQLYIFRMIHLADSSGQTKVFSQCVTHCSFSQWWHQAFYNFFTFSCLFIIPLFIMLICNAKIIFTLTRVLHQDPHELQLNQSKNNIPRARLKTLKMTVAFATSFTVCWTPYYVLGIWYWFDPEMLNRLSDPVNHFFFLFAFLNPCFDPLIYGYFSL
Muscarinic acetylcholine receptor M1 (Homo sapiens), sequence (P11229 whole entry, looked up): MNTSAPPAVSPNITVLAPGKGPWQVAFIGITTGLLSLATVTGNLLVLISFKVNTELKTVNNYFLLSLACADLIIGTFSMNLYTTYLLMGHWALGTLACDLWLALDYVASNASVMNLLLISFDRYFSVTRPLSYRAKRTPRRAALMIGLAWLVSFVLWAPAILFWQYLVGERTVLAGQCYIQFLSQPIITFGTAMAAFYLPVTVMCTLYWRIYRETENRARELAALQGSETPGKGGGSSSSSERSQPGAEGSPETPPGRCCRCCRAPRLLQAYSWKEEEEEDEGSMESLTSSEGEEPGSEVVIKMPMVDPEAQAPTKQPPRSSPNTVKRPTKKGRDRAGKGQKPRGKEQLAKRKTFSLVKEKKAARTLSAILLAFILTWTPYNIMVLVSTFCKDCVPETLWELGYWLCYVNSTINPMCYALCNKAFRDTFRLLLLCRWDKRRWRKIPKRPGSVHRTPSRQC

On to `O=C(O)c1ccccc1-c1ccc(C(F)(F)F)cc1`, for which the Potency result in [1], in [2], in experiment [3], in experiment [4], in [5] and in [6] was “inactive” each time. Besides, the Potency result in [7], in [8], in [9], in [10], in [11] and in [12] was “inactive” each time. In addition, the Potency result in experiment [13], in [14], in [15] and in experiment [16] was “inactive” throughout.

As to `CC(=O)OCC(=O)NCCCOc1cccc(CN2CCCCC2)c1`, the Potency entry in experiment [1], in experiment [2], in experiment [3], in experiment [4], in [5] and in experiment [6] was “inactive” in each case. In addition, the Potency result in experiment [7], in [9], in experiment [10], in [11], in [12] and in experiment [13] was “inactive” each time. Moreover, the Potency entry in experiment [14] and in [16] was “inactive” in each case.

As for `O=[N+]([O-])c1ccc(Cl)cc1Cl`, the Potency entry in [1], in experiment [2], in experiment [3], in experiment [4], in [5] and in experiment [6] was “inactive” throughout. Further, the Potency entry in [7], in experiment [8], in [9], in experiment [10], in [11] and in experiment [12] was “inactive” in each case. For the same compound, the Potency result in [13], in experiment [14], in [15], in experiment [17] and in [16] was “inactive” throughout.

Turning to `Nc1cc(N)cc(C(=O)O)c1`, the Potency result in experiment [1], in experiment [2], in [3], in [4], in [5] and in experiment [6] was “inactive” in each case. In addition, the Potency result in experiment [7], in experiment [8], in experiment [9], in [10], in [11] and in [12] was “inactive” throughout. Besides, the Potency result in experiment [13], in experiment [14] and in [17] was “inactive” each time.

Turning to `O=c1oc2cc(O)ccc2c2oc3cc(O)ccc3c12`, the Potency result in experiment [1], in experiment [3], in experiment [4], in experiment [5], in experiment [6] and in experiment [7] was “inactive” throughout. The Potency entry in experiment [8], in experiment [9], in [10], in experiment [11] and in experiment [16] was “inactive” in each case. Also, in [2], the Potency was 29.4 µM (active).

With `CC(=O)c1ccc2c(c1)N(CCCN(C)C)c1ccccc1S2`, the Potency entry in experiment [1], in [2], in experiment [3], in [4], in experiment [5] and in experiment [18] was “inactive” in each case. For the same compound, the Potency result in experiment [9], in experiment [11], in [12], in experiment [13], in experiment [14] and in experiment [17] was “inactive” throughout. The Potency in [8] was 25.9 nM (active); in experiment [10] it was 410 nM (active); in experiment [16] it was 1.68 µM (active).
